In PubChem BioAssay (NCATS):
Inconclusive results are not listed. The source made the active and inactive calls. Unless noted, calls come from the whole dose curve; as a rule, active = well fitted curve in either direction with a large enough effect (not every such curve was filed as active); inconclusive = small, poorly fitted or top-dose-only effect, or another doubt; inactive = flat fitted curve, though single readings scatter.

Experiments:
[1] = biological target: Lysosomal acid glucosylceramidase (Homo sapiens) (UniProt P04062); assay: Glucocerebrosidase-p2 (AID 348; in the data active = potency below about 10 µM; note: potency is the fitted concentration of half-maximal effect); settings: purified GBA, blue fluorogenic substrate, 40 min
How it was run: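 Compounds titrated from 0.6 nM upwards against 0.2 nM enzyme in pH 5.9 citric acid/KH2PO4, taurocholate, tween-20; blue fluorogenic substrate 80 uM, 40 min room temperature, stopped and read Ex 365/Em 440 for AC50.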

[2] = AP1 Signaling Pathway (AID 357); settings: ME-180 AP-1-bla reporter, EGF-induced, beta-lactamase ratio, 5 h; at 7.69 µM (top of the series) unless noted;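 note: ME-180 reporter cells stimulated with EGF at its EC50 level; % is set by controls: 0 for no effect and ±100 for the full control effect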
How it was run: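 Read-out was the 460nm/530nm emission ratio (excitation 405nm) after CCF4 loading for 2.5 hours at room temperature. Cells carried an AP-1-driven beta-lactamase reporter, were stimulated with EC50 EGF plus compound for 5 hours, and AC50 values came from titrations.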

[3] = NFAT Signaling Pathway (AID 444); settings: Jurkat NFAT-bla M1, carbachol, beta-lactamase ratio, 5 h; at 7.69 µM (top of the series) unless noted;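 note: carbachol stimulus at about its EC50 of 1 µM final; % is set by controls: 0 for no effect and ±100 for the full control effect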
How it was run: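 Read-out: CCF4 FRET ratio (460 nm/530 nm) after 1 h RT dye loading, used for %activity and AC50 from titration series. Cells: Jurkat NFAT-β-lactamase/M1 line, treated with compound plus 1 uM carbachol for 5 h, 37 °C.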

[4] = Stat Signaling Pathway (AID 446); settings: ME-180 SIE beta-lactamase reporter, IL-6 stimulated, 5 h; at 7.69 µM (top of the series) unless noted;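 note: ME-180 cervical cancer cells given 40 pM IL-6 alongside compound; SIE-controlled beta-lactamase reporter measured as 460/530 nm FRET emission ratio; % is set by controls: 0 for no effect and ±100 for the full control effect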
How it was run: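 IL-6/STAT signaling read in ME-180 cells via an SIE beta-lactamase reporter. Stimulus was 40 pM IL-6 (its AC50) for 5 hrs, so both activation and inhibition register.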

[5] = biological target: Glucocorticoid receptor (Homo sapiens) (UniProt P04150); assay: GR-EFC Redistribution (AID 451; calls by dose curve; note: potency is the fitted concentration of half-maximal effect); settings: CHO-K1 GR-EFC translocation, beta-gal luminescence, 2 h
How it was run: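 Translocation of GR-ED fusion to nuclear EA restores b-gal, read by luminescence after 1 h room-temperature detection. Engineered CHO-K1 biosensor cells, 1,000/well, exposed 2 h at 37 C to titrations up to 46 uM final.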

[6] = biological target: Mitogen-activated protein kinase 10 (Mus musculus) (UniProt Q61831); assay: JNK3 AlphaScreen Assay (AID 530); settings: JNK3 lysate, c-Jun phosphorylation; series mostly up to 57.1 µM;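 note: kinase came from lysate of stimulated human HepG2 cells; signal reports phosphorylation of biotinylated GST-cJun 1-79 at Ser73 with 10 µM ATP; % is set by controls: 0 for no effect and ±100 for the full control effect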
How it was run: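 Compound titrations were preincubated 15 minutes at room temperature with substrate, antibody and pre-activated JNK3-containing HepG2 lysate. Reactions were started with 10 uM ATP and stopped with EDTA-containing bead buffer for AlphaScreen detection.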

[7] = biological target: 3',5'-cyclic-AMP phosphodiesterase 4B (Homo sapiens) (UniProt Q07343); assay: qHTS Assay for Inhibitors of PDE-IV (AID 607; active = well fitted activation curve with a large enough effect in the main read-out, with a control signal flat, not every such curve was filed as active; note: % of control where 0% means no effect); settings: HEK293 ACTOne CNG channel cells, membrane potential fluorescence; series mostly up to 22.9 µM
How it was run: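 Live HEK293 cells with a modified cyclic nucleotide-gated (CNG) channel report intracellular cAMP via membrane-potential dye fluorescence (ex 535/em 590 nm). Endogenous PDE-IV was targeted. Compounds were tested at up to 22.9 uM final; RO 20-1724 100 uM served as control.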

[8] = qHTS Assay for Lipid Storage Modulators (AID 1519; calls by dose curve); settings: Drosophila S3 cells, BODIPY lipid droplet/cell ratio, laser cytometry, cells loaded with oleic acid; for activity change, negative = inhibition: at 57.5 µM (top of the series)
How it was run: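 Cells seeded at 5,000 per well were treated with compounds over a concentration series and loaded with oleic acid (400 uM, as added). Lipid droplet fluorescence (488 nm excitation, 500-530 nm channel) was read by laser-scanning cytometry and normalized to 20 uM Triacsin C.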

[9] = Primary qHTS for small molecule stabilizers of the endoplasmic reticulum resident proteome: Secreted ER Calcium Modulated Protein (SERCaMP) assay (AID 1508630; active = well fitted curve in the direction sought with a large enough effect; an effect the other way counts as inactive or inconclusive; note: % is set by controls: 0 for no effect and ±100 for the full control effect); settings: SH-SY5Y GLuc-SERCaMP (Gaussia luciferase released on ER calcium loss) secretion, thapsigargin, luminescence; series mostly up to 38.4 µM
How it was run: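 GLuc-SERCaMP-expressing SH-SY5Y cells, pretreated 16 h with compound, are challenged with thapsigargin to empty ER calcium stores; after 4 h, coelenterazine is added directly to the medium and luminescence is imaged.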

[10] = qHTS Assay for Identification of Small Molecule Agonists for Hypoxia Response Element Signaling Pathway (AID 914; active = well fitted activation curve with a large enough effect in the signal ratio, with a control signal flat, not every such curve was filed as active; the % refers to the signal ratio; note: % of control where 0% means no effect); settings: ME-180 (cervical carcinoma) HRE-bla reporter, beta-lactamase ratio, CoCl2, 17 h; activation: stronger effect = higher value
How it was run: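 AC50 values come from titration-series %Activity, taken as the 460/530nm ratio of CCF4 fluorescence (excitation 405nm). CellSensor HRE-bla ME-180 cells were treated 17 hours at 37 C with compound plus an EC50 level of CoCl2.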

[11] = biological target: Cytochrome P450 3A4 (Homo sapiens) (UniProt P08684); assay: qHTS Assay for Activators of Cytochrome P450 3A4 (AID 885; active = well fitted curve in the direction sought with a large enough effect; an effect the other way counts as inactive or inconclusive; note: nearly all actives have a fitted effect of over 65% in size); settings: recombinant CYP3A4, Luciferin-PPXE luminescence, 60 min; series mostly up to 57.1 µM
How it was run: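 Quantitative HTS format: compounds preincubated with 20nM human CYP3A4 and Luciferin-PPXE substrate at KM, reaction started by NADPH regeneration, stopped after 60 min, luciferase luminescence read 20 min later.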

[12] = measured here: cell count channel max response
[13] = measured here: lipid channel max response

Chain of 3',5'-cyclic-AMP phosphodiesterase 4B (Homo sapiens) (Q07343 whole entry, looked up): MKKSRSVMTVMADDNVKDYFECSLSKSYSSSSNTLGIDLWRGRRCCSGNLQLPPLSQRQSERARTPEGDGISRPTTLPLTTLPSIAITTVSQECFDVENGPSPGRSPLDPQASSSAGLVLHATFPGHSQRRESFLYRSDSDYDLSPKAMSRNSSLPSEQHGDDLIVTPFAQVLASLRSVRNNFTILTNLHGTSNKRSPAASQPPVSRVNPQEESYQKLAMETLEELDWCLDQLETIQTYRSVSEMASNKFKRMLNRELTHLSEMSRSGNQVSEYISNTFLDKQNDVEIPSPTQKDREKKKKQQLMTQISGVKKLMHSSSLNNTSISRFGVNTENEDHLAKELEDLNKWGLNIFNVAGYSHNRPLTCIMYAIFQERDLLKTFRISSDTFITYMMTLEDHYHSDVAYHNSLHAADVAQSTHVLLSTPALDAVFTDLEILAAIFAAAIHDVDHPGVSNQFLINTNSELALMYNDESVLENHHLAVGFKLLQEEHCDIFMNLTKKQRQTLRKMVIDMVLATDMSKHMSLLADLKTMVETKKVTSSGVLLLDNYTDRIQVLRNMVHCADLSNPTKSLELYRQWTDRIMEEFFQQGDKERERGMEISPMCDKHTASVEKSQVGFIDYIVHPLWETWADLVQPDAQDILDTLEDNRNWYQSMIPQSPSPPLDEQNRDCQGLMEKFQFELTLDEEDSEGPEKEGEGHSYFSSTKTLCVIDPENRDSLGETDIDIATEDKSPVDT
Chain of Lysosomal acid glucosylceramidase (Homo sapiens) (P04062 whole entry, looked up): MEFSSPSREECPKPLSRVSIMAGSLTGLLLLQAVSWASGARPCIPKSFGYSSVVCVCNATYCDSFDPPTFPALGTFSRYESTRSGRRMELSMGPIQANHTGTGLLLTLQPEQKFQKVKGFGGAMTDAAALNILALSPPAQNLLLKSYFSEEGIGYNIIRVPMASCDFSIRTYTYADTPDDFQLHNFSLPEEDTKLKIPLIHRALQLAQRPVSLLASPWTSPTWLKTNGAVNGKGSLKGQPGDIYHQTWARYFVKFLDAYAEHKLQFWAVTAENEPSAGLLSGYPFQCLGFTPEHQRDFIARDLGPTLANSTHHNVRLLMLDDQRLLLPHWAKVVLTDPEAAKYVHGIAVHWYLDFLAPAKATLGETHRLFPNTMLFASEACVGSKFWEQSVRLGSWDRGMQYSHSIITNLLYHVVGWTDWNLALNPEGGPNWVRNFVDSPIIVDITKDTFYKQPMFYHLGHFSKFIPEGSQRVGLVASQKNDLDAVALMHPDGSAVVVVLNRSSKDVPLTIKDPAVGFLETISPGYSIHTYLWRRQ
Chain of Glucocorticoid receptor (Homo sapiens) (P04150 whole entry, looked up, the tested form may be a part): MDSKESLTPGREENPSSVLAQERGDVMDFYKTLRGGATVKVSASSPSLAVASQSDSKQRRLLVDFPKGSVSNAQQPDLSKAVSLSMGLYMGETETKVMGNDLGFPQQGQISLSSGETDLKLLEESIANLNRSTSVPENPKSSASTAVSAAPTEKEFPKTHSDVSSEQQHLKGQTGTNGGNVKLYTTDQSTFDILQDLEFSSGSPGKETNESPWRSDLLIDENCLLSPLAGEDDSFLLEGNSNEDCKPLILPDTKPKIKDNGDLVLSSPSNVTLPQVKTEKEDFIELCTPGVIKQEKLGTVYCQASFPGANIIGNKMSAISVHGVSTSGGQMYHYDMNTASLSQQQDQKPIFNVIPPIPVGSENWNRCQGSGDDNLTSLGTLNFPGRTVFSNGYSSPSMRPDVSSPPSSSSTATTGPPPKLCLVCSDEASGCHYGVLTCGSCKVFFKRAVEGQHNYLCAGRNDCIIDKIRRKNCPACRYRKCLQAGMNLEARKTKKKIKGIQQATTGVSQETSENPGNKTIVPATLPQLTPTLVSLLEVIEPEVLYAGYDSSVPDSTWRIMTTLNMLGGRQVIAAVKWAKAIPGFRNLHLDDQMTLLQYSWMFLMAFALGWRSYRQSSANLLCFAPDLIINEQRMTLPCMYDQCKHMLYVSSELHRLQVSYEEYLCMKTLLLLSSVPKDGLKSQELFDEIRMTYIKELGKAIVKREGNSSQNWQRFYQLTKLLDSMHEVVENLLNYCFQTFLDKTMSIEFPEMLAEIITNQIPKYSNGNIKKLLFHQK
Chain of Cytochrome P450 3A4 (Homo sapiens) (P08684 whole entry, looked up): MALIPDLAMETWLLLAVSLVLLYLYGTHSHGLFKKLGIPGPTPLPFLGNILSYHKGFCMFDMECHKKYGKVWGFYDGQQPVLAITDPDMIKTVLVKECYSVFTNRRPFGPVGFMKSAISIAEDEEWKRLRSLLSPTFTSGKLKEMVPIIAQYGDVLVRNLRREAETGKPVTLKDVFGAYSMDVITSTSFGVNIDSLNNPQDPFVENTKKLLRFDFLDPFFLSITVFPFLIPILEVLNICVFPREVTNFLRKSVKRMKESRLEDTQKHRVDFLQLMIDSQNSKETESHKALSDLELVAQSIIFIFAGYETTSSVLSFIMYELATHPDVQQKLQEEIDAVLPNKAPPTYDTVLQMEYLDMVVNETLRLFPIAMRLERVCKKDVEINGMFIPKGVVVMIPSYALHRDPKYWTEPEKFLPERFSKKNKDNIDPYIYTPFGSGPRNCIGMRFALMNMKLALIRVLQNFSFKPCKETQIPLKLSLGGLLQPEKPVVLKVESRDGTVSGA

O=C(Nc1cccc(F)c1)N1CC[C@@]2(CCCN(C(=O)c3csnn3)C2)C1
inactive: Potency [1] > 11.4 µM | activity change, negative = inhibition [2] -13.9% | activity change, negative = inhibition [3] 20.4% | activity, negative = inhibition [4] -1.73% | Potency [5] > 46 µM | Potency [6] | Potency [7] | activity change, negative = inhibition [8] 3.72% | outcome [9]
12.5%: max response [8, 12]
18.5%: max response [8, 13]

CS(=O)(=O)N1CCC2(CCCN(c3cccc(-c4ccccc4)c3)C2)CC1
inactive: Potency [1] > 11.4 µM | activity change, negative = inhibition [2] -13.4% | activity change, negative = inhibition [3] 0.269% | activity, negative = inhibition [4] -0.955% | Potency [5] > 46 µM | Potency [6] | Potency [7] | activation [10] -18.3% | activity change, negative = inhibition [8] -12% | outcome [9]
-3.01%: max response [8, 13]
12.1%: max response [8, 12]

N#Cc1ccc(CN2CC[C@@]3(CCCN(C(=O)c4cccc(F)c4)C3)C2)cc1
2.5%: max response [8, 13]
inactive: Potency [1] > 11.4 µM | activity change, negative = inhibition [2] -24.8% | activity change, negative = inhibition [3] -12.5% | activity, negative = inhibition [4] -4.01% | Potency [5] > 46 µM | Potency [6] | Potency [7] | activity change, negative = inhibition [8] -0.514% | outcome [9]
0.82%: max response [8, 12]

COCC(=O)N1CCC[C@@]2(CCN(Cc3cc(C(F)(F)F)cc(C(F)(F)F)c3)C2)C1
inactive: Potency [1] > 11.4 µM | activity change, negative = inhibition [2] 3.75% | activity change, negative = inhibition [3] 6.67% | activity, negative = inhibition [4] 9.45% | Potency [5] > 46 µM | Potency [6] | Potency [7] | activity change, negative = inhibition [8] 5.27% | outcome [9]
7.6%: max response [8, 12]
16.2%: max response [8, 13]

COc1ccccc1CN1CC[C@@]2(CCCN(C(=O)c3ccncc3)C2)C1
8.53%: max response [8, 12]
14.1%: max response [8, 13]
inactive: Potency [1] > 11.4 µM | activity change, negative = inhibition [2] -11.5% | activity change, negative = inhibition [3] 3.54% | activity, negative = inhibition [4] 0.423% | Potency [6] | Potency [7] | activity change, negative = inhibition [8] 3.67% | outcome [9]

Cc1noc(C)c1C(=O)N1CCC[C@@]2(CCN(C(=O)Nc3ccccc3)C2)C1
7.38%: max response [8, 13]
inactive: Potency [1] > 11.4 µM | activity change, negative = inhibition [2] -22.6% | activity change, negative = inhibition [3] 19.8% | activity, negative = inhibition [4] -2.21% | Potency [5] > 46 µM | Potency [6] | Potency [7] | Potency [11] | activity change, negative = inhibition [8] 3.24% | outcome [9]
3.75%: max response [8, 12]

O=S(=O)(c1ccccc1)N1CCC2(CC1)CN(c1ccccc1)C2
inactive: Potency [1] > 11.4 µM | activity change, negative = inhibition [2] 3.38% | activity change, negative = inhibition [3] 8.23% | activity, negative = inhibition [4] -6.85% | Potency [5] > 46 µM | Potency [6] | Potency [7] | activity change, negative = inhibition [8] 4.76% | outcome [9]
18.4%: max response [8, 13]
12.5%: max response [8, 12]
